Vif imaging: HIV Vif inhibition. inhibition, % at 7.49 µM. 340,000 tested, 0.35% active. HEK293T cells, Vif self-association by quenched fluorescence, imaging, 24 h. AID 602346; in the data active = inhibition above about 50%, passing the limit was not always enough; inconclusive = no clear call, values can overlap the other calls; inactive = below about 31%
HSF1 activator: increases HSF-1 driven luciferase reporter signal | NIH3T3-HGL HSF-1 luciferase reporter, MG132, 8 h; 100% = twice DMSO control signal | activation, % at 9 µM | 300,000 tested, 1.7% active | AID 504408;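 active = mean replicate activation of at least 50% with a set share of replicates each reaching 50%; inconclusive = only one of those two conditions met; inactive = mean below 50% and too few replicates reaching it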;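 also: 0% = median of the neutral control wells and 100% = twice that signal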
esBAF inh: inhibitors of esBAF chromatin remodeling in mouse ES cells. 350,000 tested, 2% active. reporter increase, % at 12.5 µM. Bmi1-luciferase knock-in reporter, 24 h; 100% = twice the neutral-well signal; in the data active = activation above about 40%; inconclusive = no clear call, values can overlap the other calls;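 also: 0% = median of the plate's neutral control wells and 100% = double that signal; a rise in the Bmi1 reporter signal indicates esBAF inhibition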
HSF1 inhib: HSF1 inhibition. activity change, negative = inhibition, % at 7.5 µM (by protocol). AID 2098. NIH3T3-HGL HSE-luciferase, MG132-induced, luminescence 8 h; active compounds read low. 300,000 tested, 0.77% active;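 active = more than half of replicate wells show activity change below -50%, luminescence cut by over half; inconclusive = some wells, but at most half, below -50%; inactive = no replicate well below -50%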;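 also: luciferase reports HSF-1 transcriptional activity via heat shock element; 0% = median of DMSO wells and -100% = zero luminescence signal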
* marks the source's active call; other numbers are inactive results; ? = inconclusive; nt = no result shown. Only some compounds are listed: those with a hit (about 3.4% of all), similar ones and a draw of the others.

SMILES	Vif imaging	HSF1 activator	esBAF inh	HSF1 inhib
O=c1[nH]c(Nc2ccccc2Cl)cc2ccccc12	10.2	61.2*	33.4	31.4
C/C(=N/NC(=O)CNC(=O)c1ccccn1)c1ccccc1	-5.4	1.4	nt	-14.3
C[C@H]1CN([C@@H](C)CO)C(=O)Cc2cc(NC(=O)Cc3cn(C)c4ccccc34)ccc2O[C@@H]1CN(C)S(=O)(=O)c1ccc(Cl)cc1	nt	nt	5.1	nt
COc1ccc(-c2csc(Nc3ncccc3C)n2)cc1OC	-14.1	15.6	86.7*	0.6
C[C@@H]1CN([C@H](C)CO)C(=O)Cc2cc(NS(=O)(=O)c3cccs3)ccc2O[C@@H]1CN(C)C(=O)Nc1ccc(C(F)(F)F)cc1	nt	nt	-2.0	nt
O=C(COc1cc(Cl)c(Cl)cc1Cl)Nc1cccc(O)c1	6.2	86.7*	nt	54.8
CCCNC(=O)C[C@H]1CC[C@H]2[C@@H](COC[C@H](O)CN2Cc2ccncc2)O1	nt	nt	-2.3	nt
COc1c(C(=O)Nc2nccs2)ccc2ccccc12	-1.1	20.3	41.7*	12.6
C[C@@H]1CN([C@@H](C)CO)S(=O)(=O)c2ccc(C#CC3CC3)cc2O[C@H]1CN(C)Cc1cccc(F)c1	nt	nt	-3.0	nt
Cc1ccc(C(=O)/C=C/c2ccc3c(c2)OCCO3)c(O)c1	5.3	5.5	nt	-0.4
O=S(=O)(c1ccccc1)N1CCCCN2[C@@H](CO)[C@@H](c3ccc(C#Cc4cccnc4)cc3)[C@@H]2C1	nt	nt	1.5	nt
Cc1ccc(C)c(N=Nc2ccc(O)c3ncccc23)c1	3.7	-26.6	nt	-12.9
COCC1CCCCN1C(=O)c1cc(COc2ccc3ncccc3c2)on1 (stereo unspecified)	-20.0	-78.9	-12.6	-71.7*
c1ccc2c(c1)OCC(c1nnc3sc(-c4ccc5c(c4)OCO5)nn13)O2 (stereo unspecified)	15.0	10.6	11.5	5.3
COc1ccc(-n2c(=O)c3c4c(sc3n(CC(N)=O)c2=O)CCCCC4)cc1	?	51.9*	nt	10.9
COC(=O)C(Cc1ccc(OC(=O)c2ccccc2Cl)cc1)N1Cc2ccccc2C1=O (stereo unspecified)	-2.7	-5.7	44.4*	9.2
CN(C)C(CNC(=O)c1cccc(OC(F)F)c1)c1ccco1 (stereo unspecified)	2.9	4.8	45.2*	-16.7
Cc1cccc2cc(C#N)c(SCC(=O)N3CC(=O)Nc4ccccc43)nc12	61.4*	-28.7	-14.2	-13.8
CC12CCC(C(=O)NCCc3ccccc3)(OC1=O)C2(C)C (stereo unspecified)	51.9*	4.4	nt	3.3
Cc1cc(OCC(=O)Nc2ccc3c(c2)OCCO3)cc(C)c1Cl	-10.2	-23.2	nt	-8.0
COc1ccc(NC(=O)Nc2ccc3c(c2)C(=O)N([C@H](C)CO)C[C@@H](C)[C@H](CN(C)S(C)(=O)=O)O3)cc1	nt	nt	1.8	nt
Cc1cc(NC(=O)c2ccccc2)sc1C	nt	60.4*	9.7	31.4
CCC(C)c1ccc(NC(=S)NCc2cccs2)cc1 (stereo unspecified)	-4.8	3.8	8.3	1.2
Cc1ccc(C(=O)Nc2ccccc2C(=O)O)cc1S(=O)(=O)NCc1ccccc1	6.5	-93.5	nt	-92.1*
O=C(CCN1C(=O)c2ccccc2C1=O)N1CCOCC1	-1.6	-25.4	-7.2	-2.2
SMILES	Vif imaging	HSF1 activator	esBAF inh	HSF1 inhib
Cc1c(Cl)cccc1NC(=O)c1cc(-c2ccccc2O)n[nH]1	9.9	86.7*	49.0*	68.6
COC(=O)c1c(NC(=O)c2ccc([N+](=O)[O-])o2)sc2c1CCN(C(C)C)C2	0.2	169.4*	-74.4	110.0
C[C@@H]1CN([C@H](C)CO)S(=O)(=O)c2ccc(-c3cccc(F)c3)cc2O[C@@H]1CN(C)S(=O)(=O)c1ccccc1	nt	nt	9.1	nt
CCC(=O)Nc1ccc2c(c1)C(=O)N(C)[C@@H]1CC[C@@H](CC(=O)NCc3ccccc3Cl)O[C@@H]1CO2	nt	nt	-6.9	nt
C[C@H](O)C#Cc1ccc2c(c1)O[C@@H](CN(C)C(=O)Nc1ccccc1)[C@@H](C)CN([C@@H](C)CO)S2(=O)=O	nt	nt	-2.5	nt
COc1ccc(-n2c(C)c(C(C)=O)c(C(C)=O)c2C)cc1	-3.4	-72.1	4.2	-63.7*
O=C(O)CN1C(=O)/C(=C/c2ccccc2Br)Oc2ccccc21	4.5	69.5*	2.5	15.8
COc1ccc(N=Cc2sc(O)c3ccccc23)cc1	4.5	20.9	81.9*	5.0
CC(=O)N(C)C[C@@H]1Oc2ncc(-c3ccc(F)cc3)cc2C(=O)N([C@@H](C)CO)C[C@H]1C	nt	nt	-4.3	nt
CC(=O)CCSc1nnc(-c2cccc(S(=O)(=O)N3CCOCC3)c2)o1	?	-9.8	-6.5	0.5
N#Cc1ccccc1OCC(=O)Nc1ccc2c(c1)OCO2	-2.5	nt	65.3*	nt
CCN(C[C@H]1[C@H](c2ccc(C3=CCCC3)cc2)[C@H](CO)N1C(C)=O)C(C)=O	nt	nt	7.6	nt
Cc1cccc(OCCCC(=O)Nc2nccs2)c1C	3.2	nt	19.5	nt
O=C(Nc1nc2ccc(Cl)cc2s1)C1CCCO1 (stereo unspecified)	-7.8	-13.3	49.4*	-15.2
S=C(NCCC(c1ccccc1)c1ccccc1)Nc1ccc(Cl)cc1	nt	53.7*	-3.5	41.3
Cc1ccc(CNC(=O)Nc2cccs2)cc1	nt	73.2*	54.2*	47.0
Cc1ccc(SCC(=O)Nc2nccs2)cc1	-6.3	18.0	24.0*	3.9
CSc1ccccc1OCc1cc(C(=O)N2CCSCC2)no1	5.9	36.7	69.5*	14.6
COc1ccc2nc(N3C(=O)C(O)=C(C(=O)c4ccco4)C3c3ccccc3OC)sc2c1 (stereo unspecified)	82.1*	22.0	11.7	19.2
O=C(Nc1nc2ccccc2[nH]1)c1ccccc1OC(F)F	2.2	60.3*	-2.1	25.7
O=C(Nc1ccc(-c2noc(CCc3ccccc3)n2)cc1)c1cccnc1	23.1	18.4	49.4*	7.1
CO[C@@H]1CN(C)C(=O)c2ccc(NC(=O)c3ccccc3F)cc2OC[C@@H](C)NC[C@@H]1C	nt	nt	0.2	nt
COC(=O)c1c(-c2ccccc2)c[nH]c1C	-12.6	25.3	51.4*	11.7
Fc1ccc(OCc2nnc(-c3ccccc3Br)o2)c(Cl)c1	-10.1	68.2*	67.1*	27.7
CCOC(=O)c1n[nH]c2ccccc12	-1.4	-4.5	10.0	2.1
Cc1cc(C(=O)CSc2nnc(-c3cccs3)o2)c(C)n1-c1ccccc1	12.0	-76.2	-11.8	-73.1*
CCOC(=O)c1c(C)n(C)c2ccc(OCC(O)CNCCc3ccccc3)cc12 (stereo unspecified)	0.6	77.3*	3.3	33.4
Cc1ccc(NN2C(=O)C=C(c3ccccc3)C2=O)cc1	-4.0	207.2*	nt	148.0
C[C@H](CO)N1C[C@H](C)[C@@H](CN(C)C(=O)CCC(F)(F)F)OCCCC[C@H](C)Oc2ccc(N(C)C)cc2C1=O	nt	nt	1.3	nt
COc1ccc(NC(=O)Nc2ccc3c(c2)C(=O)N([C@@H](C)CO)C[C@@H](C)[C@@H](CN(C)C(=O)Nc2cccc4ccccc24)OCCCC[C@@H](C)O3)cc1	nt	nt	-0.4	nt

Source: PubChem BioAssay
